# Measurements taken from PubChem BioAssay (NCATS).
# Results filed as inconclusive are left out. Values without a mark were called inactive. Activity calls are given as the source filed them. The call rests on the fitted dose curve; in most records, active means well fitted curve in the direction sought with a large enough effect; inconclusive means small, poorly fitted or top-dose-only effect, or another doubt; inactive means no such curve, though single readings can be large or run the other way.
# Biological target: Glucagon-like peptide 1 receptor (Homo sapiens) (UniProt P43220)
# Sequence (P43220 whole entry, looked up): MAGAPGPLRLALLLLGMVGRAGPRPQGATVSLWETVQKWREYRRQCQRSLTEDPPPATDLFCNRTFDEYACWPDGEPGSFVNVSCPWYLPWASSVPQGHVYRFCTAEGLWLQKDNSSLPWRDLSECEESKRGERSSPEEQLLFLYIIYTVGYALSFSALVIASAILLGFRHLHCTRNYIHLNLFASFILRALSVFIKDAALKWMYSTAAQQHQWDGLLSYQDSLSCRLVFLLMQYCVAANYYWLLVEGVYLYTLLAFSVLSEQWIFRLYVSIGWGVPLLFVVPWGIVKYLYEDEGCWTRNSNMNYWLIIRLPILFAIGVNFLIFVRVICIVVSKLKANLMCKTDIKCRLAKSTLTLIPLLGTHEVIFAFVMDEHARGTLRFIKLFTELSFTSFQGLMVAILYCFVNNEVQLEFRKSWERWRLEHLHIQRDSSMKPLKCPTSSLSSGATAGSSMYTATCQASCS
# Assay: qHTS of GLP-1 Receptor Agonists: LOPAC Validation (AID 624148);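 further: luminescence from a luciferase reporter switched on by cAMP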;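 on activation: 0% is about no effect; higher luminescence signal means agonism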
# Conditions: GLP-1R agonist cell assay; series mostly up to 46.1 µM; activation: at the top concentration
# Description: The overall goal of this project was to develop a novel assay for discovering small molecule ligands for class B1 G protein-coupled receptors (GPCRs). Very few agonists (or inverse agonists) with generally weak activity for this entire group of physiologically important receptors are known to date. To establish proof-of-principle that this critical bottleneck can be overcome with a suitable screening approach, our studies focused on the class B1 receptor for glucagon-like peptide-1 (GLP-1R), a potential therapeutic target for diabetes and neurodegenerative disease.
# The assay was developed in a "mix and measure" format using a cell-based functional readout. Toward this goal, stably transfected HEK293 cell clones were established that co-express (i) a cAMP-responsive luciferase reporter gene, and (ii) GLP-1Rs that upon ligand interaction either stimulate (agonists) or inhibit (inverse agonists) luciferase activity. In different cell lines to be used for screening, expressed GLP-1Rs are specifically optimized for high sensitivity detection of either weak agonists (hypersensitive receptor) or inverse agonists (constitutively active receptor mutant). In addition, control cell lines were developed that express either the cAMP-responsive reporter gene without recombinant GLP-1Rs (enabling initial exclusion of GLP-1R independent effects of candidate probes), or the reporter gene together with wild type GLP-1Rs (for confirmation of probe activity at this receptor), or the reporter gene in combination with the constitutively active orphan receptor GPR119 (enabling initial exclusion of GLP-1R independent inhibitory effects of candidate inverse agonists).
# To that end, this assay was optimized for 1536-well format and screened against the MLSMR.
# NIH Molecular Libraries Probe Production Network [MLPCN]
# NIH Chemical Genomics Center [NCGC]
# PI Name: Martin Beinborn, Tufts Medical Center
# In a white solid 1536-well plate, 6 uL of cells are dispensed in DMEM without phenol red, 10% Nu serum, and 1% pen-strep medium. The plates are then incubated for 12 hours at 37 deg C at 5% CO2 before 23 nL of compounds are added. After a 4-6 hr incubation at37 deg C and 5% CO2, 3 uL of detection reagent are added and after a 12 min incubation at RT, a luminescent read is obtained on the ViewLux.
# Potency means the concentration at half of the fitted maximal effect.
Structure (SMILES),activation [%],Potency
Clc1ccc2nsnc2c1NC1=NCCN1,0.808,–
O=c1[nH]cc(F)c(=O)[nH]1,-1.55,–
CCOC(=O)c1ncn2c1CN(C)C(=O)c1cc(F)ccc1-2,-1.81,–
NC12CC3CC(CC(C3)C1)C2,-1.49,–
CC(C(=O)O)c1cccc(C(=O)c2ccccc2)c1 (stereo not given),-1.12,–
CN(C)c1nc(N(C)C)nc(N(C)C)n1,-1.45,–
COc1cc2c(c(OC)c1OC)-c1ccc(OC)c(=O)cc1[C@@H](NC(C)=O)CC2,9.25,–
COc1cc2nc(N3CCN(C(=O)C4COc5ccccc5O4)CC3)nc(N)c2cc1OC (stereo not given),-1.32,–
CN1CCN(CCCN2c3ccccc3Sc3ccc(Cl)cc32)CC1,-0.784,–
CC(C)NCC(O)COc1ccc(CCOCC2CC2)cc1 (stereo not given),0.676,–
Clc1ccccc1C(c1ccccc1)(c1ccccc1)n1ccnc1,8.15,–
NS(=O)(=O)c1cc2c(cc1Cl)NCNS2(=O)=O,-1.7,–
O=C(CCCN1CCC(O)(c2ccc(Cl)cc2)CC1)c1ccc(F)cc1,0.638,–
CN1CCC(=C2c3ccccc3C=Cc3ccccc32)CC1,-0.67,–
COc1ccc(C2CNC(=O)C2)cc1OC1CCCC1 (stereo not given),–,46.1 nM (active)
Cc1cc(C(C)(C)C)c(O)c(C)c1CC1=NCCN1,-1.59,–
CN(C)CCCN1c2ccccc2CCc2ccc(Cl)cc21,1.14,–
O=c1c(O)c(-c2ccc(O)c(O)c2)oc2cc(O)cc(O)c12,-1.82,–
CN(Cc1cnc2nc(N)nc(N)c2n1)c1ccc(C(=O)N[C@@H](CCC(=O)O)C(=O)O)cc1,0.766,–
O=C(C1CCCCC1)N1CC(=O)N2CCc3ccccc3C2C1 (stereo not given),5,–

Structure (SMILES),activation [%],Potency
Cc1cn([C@H]2C=C[C@@H](CO)O2)c(=O)[nH]c1=O,1.13,–
NCCS(=O)(=O)O,0.961,–
Cc1cn([C@H]2C[C@H](N=[N+]=[N-])[C@@H](CO)O2)c(=O)[nH]c1=O,-1.41,–
CCCCc1oc2ccccc2c1C(=O)c1cc(I)c(OCCN(CC)CC)c(I)c1,-1.11,–
COc1ccccc1N1CCN(CC(O)COc2cccc3ccccc23)CC1 (stereo not given),0.622,–
CC(COc1ccccc1)N(CCCl)Cc1ccccc1 (stereo not given),-0.838,–
CC#C[C@]1(O)CC[C@H]2[C@@H]3CCC4=CC(=O)CCC4=C3[C@@H](c3ccc(N(C)C)cc3)C[C@@]21C,3.46,–
Cn1c(=O)c2c(ncn2C)n(C)c1=O,-1.2,–
COc1nc(C)nc(Cl)c1NC1=NCCN1,-2.1,–
O=C1Cc2cc(CCN3CCN(c4nsc5ccccc45)CC3)c(Cl)cc2N1,-1.83,–
CN1C(C(=O)Nc2ccccn2)=C(O)c2ccccc2S1(=O)=O,0.54,–
O=C1N(c2ccccc2)c2ccccc2C1(Cc1ccncc1)Cc1ccncc1,-1.11,–
CC(C)C(=O)Nc1ccc([N+](=O)[O-])c(C(F)(F)F)c1,4.9,–
Fc1ccc([C@@H]2CCNC[C@H]2COc2ccc3c(c2)OCO3)cc1,3.78,–
COc1ccc2c(c1)c(CC(=O)O)c(C)n2C(=O)c1ccc(Cl)cc1,0.988,–
Nc1ccn([C@H]2CC[C@@H](CO)O2)c(=O)n1,-1.58,–
CN(C)C(=O)C(CCN1CCC(O)(c2ccc(Cl)cc2)CC1)(c1ccccc1)c1ccccc1,5.43,–
NCCc1cnc[nH]1,0.83,–
CN(C)CCC=C1c2ccccc2C=Cc2ccccc21,-0.484,–
Cc1ccccc1N1C(=O)c2cc(S(N)(=O)=O)c(Cl)cc2NC1C (stereo not given),1.15,–
